Laboratory results taken from PubChem BioAssay (NCI).
This is part of a sample that, as a whole, favours compounds with a hit. Of some 79,000 tested, about 15% had one in any assay. The source made the active and inactive calls. Rule as the data show it: active = growth inhibition above about 70%; inactive = the rest.

Key:
[1] = NCI Yeast Anticancer Drug Screen. Data for the mec2-1 strain (AID 157); conditions: S. cerevisiae mec2-1 strain, active compounds read high
In short: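 Compounds were applied to mec2-1 yeast cells. Their growth was then compared with that of vehicle-treated cultures to give growth inhibition.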

[2] = NCI Yeast Anticancer Drug Screen. Data for the rad14 strain (AID 159);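 also: 0% = growth of vehicle-treated control cultures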; conditions: S. cerevisiae rad14 strain growth inhibition, active compounds read high
In short: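 Inhibition of growth is reported for a repair-deficient yeast mutant following compound treatment, calculated relative to cultures that received vehicle.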

[3] = NCI Yeast Anticancer Drug Screen. Data for the sgs1 mgt1 strain (AID 161);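 also: 0% = growth of cultures given vehicle only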; conditions: S. cerevisiae sgs1 mgt1 strain, active compounds read high
In short: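 Compounds are added to genetically altered yeast, and growth is compared with cultures given vehicle alone to give percent inhibition.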

[4] = NCI Yeast Anticancer Drug Screen. Data for the CLN2oe strain (AID 163);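 also: 0% = growth of vehicle-only control cultures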; conditions: S. cerevisiae CLN2oe strain, active compounds read high
In short: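 Cells of an engineered yeast line with disturbed cell-cycle regulation are treated with compound. Inhibition of growth is then calculated relative to the vehicle-treated reference.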

[5] = NCI Yeast Anticancer Drug Screen. Data for the cln2 rad14 strain (AID 165);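 also: 0% = growth equal to vehicle treated cultures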; conditions: S. cerevisiae cln2 rad14 strain, active compounds read high
In short: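 Strain: cln2 rad14 yeast, altered in cell cycle control and DNA damage repair. Read-out: growth inhibition vs vehicle.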

[6] = NCI Yeast Anticancer Drug Screen. Data for the bub3 strain (AID 167); conditions: S. cerevisiae bub3 mutant strain, active compounds read high
In short: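 Mutant yeast screening strain plus compound; vehicle-treated cultures serve as the 0% inhibition reference.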

[7] = NCI Yeast Anticancer Drug Screen. Data for the wt2 strain (AID 169); conditions: S. cerevisiae wt2 strain growth inhibition, active compounds read high
In short: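 Growth of compound-treated yeast is measured and expressed as inhibition relative to vehicle-only controls.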

[8] = NCI Yeast Anticancer Drug Screen. Data for the mlh1 strain (AID 171);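 also: 0% = growth of vehicle-treated control cultures of the same strain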; conditions: S. cerevisiae mlh1 strain growth inhibition, active compounds read high
In short: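 Test agents were incubated with yeast bearing a defined DNA damage repair or cell cycle control alteration; values are growth inhibition normalised to vehicle-treated cultures.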

[9] = NCI Yeast Anticancer Drug Screen. Data for the sgs1 strain (AID 173);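 also: 0% = growth of vehicle-only control cultures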; conditions: S. cerevisiae sgs1 mutant, active compounds read high
In short: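 Strain with an altered DNA repair or cell cycle pathway exposed to compound. Growth then measured. Value = inhibition versus vehicle control.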

[10] = NCI Yeast Anticancer Drug Screen. Data for the mlh1 rad18 strain (AID 175); conditions: S. cerevisiae mlh1 rad18 strain growth inhibition, active compounds read high
In short: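 A repair-deficient yeast strain is exposed to test compound, and growth is scored relative to vehicle-treated controls.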

[11] = NCI Yeast Anticancer Drug Screen. Data for the rad18 strain (AID 177); conditions: S. cerevisiae rad18 mutant growth inhibition, active compounds read high
In short: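 DNA-repair-defective yeast; compound treatment; growth inhibition scored against vehicle.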

[12] = NCI Yeast Anticancer Drug Screen. Data for the rad52 strain (AID 147);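 also: 0% = growth of vehicle-treated control cultures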; conditions: S. cerevisiae rad52 mutant growth inhibition, active compounds read high
In short: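 Growth of repair-deficient yeast cells was compared between compound-treated and vehicle-treated cultures to give percent inhibition.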

[13] = NCI Yeast Anticancer Drug Screen. Data for the wt1 strain (AID 149);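 also: 0% = growth of vehicle-treated wt1 cultures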; conditions: S. cerevisiae wt1 strain (SPY 50644) growth inhibition, active compounds read high
In short: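 Each compound is tested on wt1 yeast and the loss of growth versus vehicle gives the inhibition value.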

[14] = NCI Yeast Anticancer Drug Screen. Data for the mgt1 strain (AID 153); conditions: S. cerevisiae mgt1 mutant growth inhibition, active compounds read high
In short: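 Compounds were applied to mgt1 mutant yeast, and growth was then compared against vehicle-treated control cultures to give percent inhibition.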

[15] = NCI Yeast Anticancer Drug Screen. Data for the rad50 strain (AID 155);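 also: 0% = growth of vehicle-only cultures of the same strain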; conditions: S. cerevisiae rad50 strain growth inhibition, active compounds read high
In short: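 Vehicle-treated cultures provide the reference for the growth inhibition reported for compound-exposed, repair-deficient yeast.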

[16] = at 5.0 µM (retest, dose inferred, filed as 0.5)
[17] = at 50.0 µM (retest, dose inferred, filed as 5.0)

Measured: growth inhibition

O=[N+]([O-])c1cc(CCl)ccc1CCl
inactive: [2]; at 1.2 µM 8% | [2]; at 3.7 µM 13% | [2]; at 11.0 µM 38% | [3]; [16] 4% | [4]; at 1.2 µM 10% | [4]; at 3.7 µM 15% | [4]; at 11.0 µM 48% | [5]; [16] 57% | [6]; at 1.2 µM -18% | [6]; at 3.7 µM 2% | [6]; [16] -17% | [6]; at 11.0 µM 46% | [7]; at 1.2 µM 3% | [7]; at 3.7 µM 15% | [7]; at 11.0 µM 54% | [8]; at 1.2 µM 4% | [8]; at 3.7 µM 13% | [8]; at 11.0 µM 58% | [9]; at 1.2 µM 11% | [9]; at 3.7 µM 28% | [10]; [16] 38% | [11]; at 1.2 µM 32% | [11]; at 3.7 µM 66%
active: [1]; at 100.0 µM 98% | [2]; at 33.0 µM 95% | [2]; at 100.0 µM 97% | [3]; [17] 98% | [3]; at 50.0 µM 98.5% | [4]; at 33.0 µM 94% | [4]; at 100.0 µM 97% | [5]; [17] 97% | [5]; at 50.0 µM 98.3% | [6]; at 33.0 µM 92% | [6]; [17] 97% | [6]; at 50.0 µM 99.4% | [6]; at 100.0 µM 97% | [7]; at 33.0 µM 96% | [7]; at 100.0 µM 99% | [8]; at 33.0 µM 95% | [8]; at 100.0 µM 98% | [9]; at 11.0 µM 79% | [9]; at 33.0 µM 96% | [9]; at 100.0 µM 98% | [10]; [17] 99% | [10]; at 50.0 µM 99% | [11]; at 11.0 µM 94% | [11]; at 33.0 µM 98% | [11]; at 100.0 µM 97%

O=[N+]([O-])c1ccc2nc3ccccc3cc2c1
inactive: [12]; at 1.2 µM 3% | [12]; at 3.7 µM 13% | [12]; at 11.0 µM 35% | [13]; at 1.2 µM -5% | [13]; at 3.7 µM -4% | [13]; at 11.0 µM -7% | [13]; at 33.0 µM 21% | [14]; at 1.2 µM -1% | [14]; at 3.7 µM -5% | [14]; at 11.0 µM -1% | [14]; at 33.0 µM 29% | [15]; at 1.2 µM 1% | [15]; at 3.7 µM 22% | [15]; [16] -16% | [15]; at 11.0 µM 59% | [1]; at 1.2 µM -2% | [1]; at 3.7 µM 1% | [1]; [16] -37% | [1]; at 11.0 µM 8% | [1]; at 33.0 µM 27% | [1]; at 50.0 µM 55.5% | [2]; at 1.2 µM 0% | [2]; at 3.7 µM 9% | [2]; at 11.0 µM 20% | [2]; at 33.0 µM 45% | [3]; [16] -40% | [3]; at 50.0 µM 68.2% | [4]; at 1.2 µM -6% | [4]; at 3.7 µM -2% | [4]; at 11.0 µM 5% | [4]; at 33.0 µM 18% | [4]; at 100.0 µM 54% | [5]; [16] -59% | [5]; [17] 16% | [5]; at 50.0 µM 0.1% | [6]; at 1.2 µM -2% | [6]; at 3.7 µM -2% | [6]; [16] -51% | [6]; at 11.0 µM 14% | [6]; at 33.0 µM 39% | [6]; at 50.0 µM 69% | [7]; at 1.2 µM 0% | [7]; at 3.7 µM 1% | [7]; at 11.0 µM 3% | [7]; at 33.0 µM 33% | [8]; at 1.2 µM 7% | [8]; at 3.7 µM 0% | [8]; at 11.0 µM 14% | [8]; at 33.0 µM 51% | [10]; [16] -71% | [11]; at 1.2 µM 14% | [11]; at 3.7 µM 32% | [11]; at 11.0 µM 67%
active: [12]; at 33.0 µM 74% | [12]; at 100.0 µM 96% | [13]; at 100.0 µM 81% | [14]; at 100.0 µM 86% | [15]; at 33.0 µM 89% | [15]; [17] 92% | [15]; at 50.0 µM 87% | [15]; at 100.0 µM 95% | [1]; [17] 85% | [1]; at 100.0 µM 84% | [2]; at 100.0 µM 91% | [3]; [17] 89% | [6]; [17] 91% | [6]; at 100.0 µM 94% | [7]; at 100.0 µM 89% | [8]; at 100.0 µM 96% | [10]; [17] 90% | [10]; at 50.0 µM 89.1% | [11]; at 33.0 µM 87% | [11]; at 100.0 µM 96%

COC(=O)CSSCc1ccc([N+](=O)[O-])cc1
active: [12]; at 33.0 µM 75% | [12]; at 100.0 µM 98% | [13]; at 100.0 µM 83% | [14]; at 100.0 µM 98% | [15]; at 33.0 µM 85% | [15]; [17] 97% | [15]; at 50.0 µM 97.3% | [15]; at 100.0 µM 97% | [1]; [17] 96% | [1]; at 50.0 µM 96% | [1]; at 100.0 µM 97% | [2]; at 100.0 µM 98% | [3]; [17] 97% | [3]; at 50.0 µM 94.7% | [4]; at 100.0 µM 95% | [5]; [17] 89% | [5]; at 50.0 µM 93.6% | [6]; at 33.0 µM 71% | [6]; [17] 98% | [6]; at 50.0 µM 96% | [6]; at 100.0 µM 97% | [7]; at 100.0 µM 98% | [8]; at 100.0 µM 99% | [10]; [17] 98% | [10]; at 50.0 µM 94.4%
inactive: [12]; at 1.2 µM 3% | [12]; at 3.7 µM 19% | [12]; at 11.0 µM 40% | [13]; at 1.2 µM -1% | [13]; at 3.7 µM -2% | [13]; at 11.0 µM 3% | [13]; at 33.0 µM 24% | [14]; at 1.2 µM -1% | [14]; at 3.7 µM 1% | [14]; at 11.0 µM 16% | [14]; at 33.0 µM 44% | [15]; at 1.2 µM 4% | [15]; at 3.7 µM 20% | [15]; [16] 15% | [15]; at 11.0 µM 47% | [1]; at 1.2 µM -2% | [1]; at 3.7 µM 2% | [1]; [16] -8% | [1]; at 11.0 µM 14% | [1]; at 33.0 µM 37% | [2]; at 1.2 µM 0% | [2]; at 3.7 µM 8% | [2]; at 11.0 µM 20% | [2]; at 33.0 µM 48% | [3]; [16] 38% | [4]; at 1.2 µM -1% | [4]; at 3.7 µM -6% | [4]; at 11.0 µM 7% | [4]; at 33.0 µM 43% | [5]; [16] -10% | [6]; at 1.2 µM 1% | [6]; at 3.7 µM 5% | [6]; [16] 43% | [6]; at 11.0 µM 24% | [7]; at 1.2 µM 1% | [7]; at 3.7 µM -3% | [7]; at 11.0 µM 22% | [7]; at 33.0 µM 34% | [8]; at 1.2 µM -4% | [8]; at 3.7 µM 9% | [8]; at 11.0 µM 31% | [8]; at 33.0 µM 67% | [10]; [16] 69%
